Test results as given in the supplement of paper PMC8975748.
Where a name gives a salt, the structure may show the parent alone. ± gives the standard deviation of the averaged measurements.

Columns and labels:
[1] = test system: Saccharomyces cerevisiae BY4741 SeMeCo community; assay: mean cell size (pixel area) (pixels); higher = larger cells; settings: 10 µM; 24 h; SM minimal medium
How it was run: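 A four-plasmid fluorescent Saccharomyces cerevisiae BY4741 community was tested; each plasmid complements one auxotrophy and carries a fluorescent marker. An overnight preculture at OD600 = 1.0 was diluted to OD600 = 0.3, and 70 µl was added to 384-well plates acoustically predosed with drug (final 10 µM) in SM medium for 24 h. Cells were fixed with paraformaldehyde and imaged by automated confocal microscopy, with analysis in Harmony. Mean cell pixel area per well is averaged over 3 replicates. Same SeMeCo high-content imaging drug screen: Selleck FDA-approved drugs at 10 µM, 24 h in SM medium, 384-well plates, 3 replicates.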

[2] = test system: Saccharomyces cerevisiae BY4741 SeMeCo community; assay: z-score of prototroph abundance vs DMSO median; higher = larger share of this subpopulation than in DMSO controls; settings: 10 µM; 24 h; SM minimal medium; subpopulation (auxotrophy): Prototroph
How it was run: (§1)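 A Saccharomyces cerevisiae BY4741 community carried four plasmids, each restoring one auxotrophy and encoding a distinct fluorescent protein. It was pre-grown overnight to OD600 1.0, diluted to 0.3, and 70 µl was added to 384-well plates acoustically predosed with library drugs (10 µM final), then grown 24 h in minimal SM medium. Cells were paraformaldehyde-fixed and imaged by automated confocal microscopy, with single-auxotroph fluorescent strains setting thresholds and autofluorescence correction. Each subpopulation's abundance was scored as a z-score against the vehicle-well median.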

[3] = test system: Saccharomyces cerevisiae BY4741 SeMeCo community; assay: z-score of subpopulation abundance vs DMSO median, subpopulation auxotrophic for M; higher = larger share of this subpopulation than in DMSO controls; settings: 10 µM; 24 h; SM minimal medium; subpopulation (auxotrophy): M
How it was run: as §1

[4] = test system: Saccharomyces cerevisiae BY4741 SeMeCo community; assay: z-score of subpopulation abundance vs DMSO median, subpopulation auxotrophic for L; higher = larger share of this subpopulation than in DMSO controls; settings: 10 µM; 24 h; SM minimal medium; subpopulation (auxotrophy): L
How it was run: as §1

[5] = test system: Saccharomyces cerevisiae BY4741 SeMeCo community; assay: z-score of subpopulation abundance vs DMSO median, subpopulation auxotrophic for U; higher = larger share of this subpopulation than in DMSO controls; settings: 10 µM; 24 h; SM minimal medium; subpopulation (auxotrophy): U
How it was run: as §1

[6] = test system: Saccharomyces cerevisiae BY4741 SeMeCo community; assay: z-score of subpopulation abundance vs DMSO median, subpopulation auxotrophic for H; higher = larger share of this subpopulation than in DMSO controls; settings: 10 µM; 24 h; SM minimal medium; subpopulation (auxotrophy): H
How it was run: as §1

[7] = test system: Saccharomyces cerevisiae BY4741 SeMeCo community; assay: z-score of subpopulation abundance vs DMSO median, subpopulation auxotrophic for LM; higher = larger share of this subpopulation than in DMSO controls; settings: 10 µM; 24 h; SM minimal medium; subpopulation (auxotrophy): LM
How it was run: as §1

[8] = test system: Saccharomyces cerevisiae BY4741 SeMeCo community; assay: z-score of subpopulation abundance vs DMSO median, subpopulation auxotrophic for HM; higher = larger share of this subpopulation than in DMSO controls; settings: 10 µM; 24 h; SM minimal medium; subpopulation (auxotrophy): HM
How it was run: as §1

[9] = test system: Saccharomyces cerevisiae BY4741 SeMeCo community; assay: z-score of subpopulation abundance vs DMSO median, subpopulation auxotrophic for HU; higher = larger share of this subpopulation than in DMSO controls; settings: 10 µM; 24 h; SM minimal medium; subpopulation (auxotrophy): HU
How it was run: as §1

[10] = test system: Saccharomyces cerevisiae BY4741 SeMeCo community; assay: z-score of subpopulation abundance vs DMSO median, subpopulation auxotrophic for UM; higher = larger share of this subpopulation than in DMSO controls; settings: 10 µM; 24 h; SM minimal medium; subpopulation (auxotrophy): UM
How it was run: as §1

[11] = test system: Saccharomyces cerevisiae BY4741 SeMeCo community; assay: z-score of subpopulation abundance vs DMSO median, subpopulation auxotrophic for HL; higher = larger share of this subpopulation than in DMSO controls; settings: 10 µM; 24 h; SM minimal medium; subpopulation (auxotrophy): HL
How it was run: as §1

[12] = test system: Saccharomyces cerevisiae BY4741 SeMeCo community; assay: z-score of subpopulation abundance vs DMSO median, subpopulation auxotrophic for HLU; higher = larger share of this subpopulation than in DMSO controls; settings: 10 µM; 24 h; SM minimal medium; subpopulation (auxotrophy): HLU
How it was run: as §1

[13] = test system: Saccharomyces cerevisiae BY4741 SeMeCo community; assay: z-score of subpopulation abundance vs DMSO median, subpopulation auxotrophic for HLM; higher = larger share of this subpopulation than in DMSO controls; settings: 10 µM; 24 h; SM minimal medium; subpopulation (auxotrophy): HLM
How it was run: as §1

[14] = test system: Saccharomyces cerevisiae BY4741 SeMeCo community; assay: z-score of subpopulation abundance vs DMSO median, subpopulation auxotrophic for HUM; higher = larger share of this subpopulation than in DMSO controls; settings: 10 µM; 24 h; SM minimal medium; subpopulation (auxotrophy): HUM
How it was run: as §1

[15] = test system: Saccharomyces cerevisiae BY4741 SeMeCo community; assay: z-score of subpopulation abundance vs DMSO median, subpopulation auxotrophic for LUM; higher = larger share of this subpopulation than in DMSO controls; settings: 10 µM; 24 h; SM minimal medium; subpopulation (auxotrophy): LUM
How it was run: as §1

[16] = test system: Saccharomyces cerevisiae BY4741 SeMeCo community; assay: z-score of subpopulation abundance vs DMSO median, subpopulation auxotrophic for HLUM; higher = larger share of this subpopulation than in DMSO controls; settings: 10 µM; 24 h; SM minimal medium; subpopulation (auxotrophy): HLUM
How it was run: as §1

[17] = test system: Saccharomyces cerevisiae BY4741 SeMeCo community; assay: z-score of subpopulation abundance vs DMSO median, subpopulation auxotrophic for LU; higher = larger share of this subpopulation than in DMSO controls; settings: 10 µM; 24 h; SM minimal medium; subpopulation (auxotrophy): LU
How it was run: as §1

| Compound | mean cell size [1] | z-score of prototroph abundance [2] | z-score of subpopulation abundance [3] | z-score of subpopulation abundance [4] | z-score of subpopulation abundance [5] | z-score of subpopulation abundance [6] | z-score of subpopulation abundance [7] | z-score of subpopulation abundance [8] | z-score of subpopulation abundance [9] | z-score of subpopulation abundance [10] | z-score of subpopulation abundance [11] | z-score of subpopulation abundance [12] | z-score of subpopulation abundance [13] | z-score of subpopulation abundance [14] | z-score of subpopulation abundance [15] | z-score of subpopulation abundance [16] | z-score of subpopulation abundance [17] |
| --- | --- | --- | --- | --- | --- | --- | --- | --- | --- | --- | --- | --- | --- | --- | --- | --- | --- |
| Cc1noc(NS(=O)(=O)c2ccc(N)cc2)c1C [Sulfisoxazole] | 12.4 ± 0.16 | -1.42 | 0.18 | 0.65 | 0.32 | -0.4 | 0.69 | 0.12 | 0.32 | 1.17 | 0.35 | 0.89 | 1.44 | 1.21 | 1.7 | 1.03 |  |
| Cc1c(-c2ccc(O)cc2)n(Cc2ccc(OCCN3CCCCCC3)cc2)c2ccc(O)cc12 [Bazedoxifene HCl] |  | -0.43 | 0.94 |  | -0.23 | 1.47 | 0.49 | 1.47 | -0.01 |  | 1.1 | -0.15 |  |  | 0.03 | -0.25 | 0.03 |
| c1ccc(-c2ccc(C(c3ccccc3)n3ccnc3)cc2)cc1 (centres undefined) [Bifonazole] | 12.65 ± 0.082 | -0.9 | 3.3 | -1.29 | -0.36 | 1.08 | 0.64 | -0.61 | 1.01 | 0.46 | 1.27 | 0.9 | 2.32 | 0.21 | 0.94 | 2.46 |  |
| CN(C)CCCN1c2ccccc2Sc2ccccc21 [Promazine hydrochloride] | 12.5 ± 0.15 | 0.19 | 0.15 |  | 0.34 | -0.82 | -0.08 | -0.18 | -0.69 | -0.02 |  | 0.06 |  | 0.07 | 0.25 | 0.6 | 0.52 |
| O=C(O)Cc1ccccc1Nc1c(Cl)cccc1Cl [Diclofenac Sodium] | 12.7 ± 0.18 | 1.13 | 0.68 | -0.21 | -0.91 | -0.51 | -0.23 | -0.3 | -1.76 | -1.45 | -0.56 | -1.75 | -0.07 | -1.27 | -0.98 | -0.38 |  |
| CO/N=C(\C(=O)N[C@@H]1C(=O)N2C(C(=O)OC(C)OC(C)=O)=C(COC(N)=O)CS[C@H]12)c1ccco1 (some centres undefined) [Cefuroxime axetil] | 12.59 ± 0.065 | -0.04 | -0.61 |  | 1.94 | -0.4 | -1.34 | -0.74 |  | 0.26 |  | -0.22 | -0.11 |  | -0.64 | 0.39 | -0.86 |
| CC1(C)S[C@@H]2[C@H](NC(=O)COc3ccccc3)C(=O)N2[C@H]1C(=O)O [Penicillin V potassium salt] | 11.8 ± 0.2 | 0.29 | 0.91 | -1.58 | 0.95 | -1.14 | 0.22 | 0.44 | 0.49 |  |  | -0.94 | -0.74 | -0.23 | -0.32 | -1.08 |  |
| CCn1cc(C(=O)O)c(=O)c2cc(F)c(N3CCNCC3)cc21 [Norfloxacin] | 12.3 ± 0.21 |  | 0.77 | -0.15 | -0.7 | 0.31 | 0.65 | 0.41 | -0.03 | -0.54 | 0.28 | -0.16 | -0.51 | 0.46 | -0.23 | -0.9 |  |
| O=C(NCCN1CCOCC1)c1ccc(Cl)cc1 | 12.4 ± 0.22 | 0.89 | 0.03 |  | -0.52 | -0.65 | 1.06 | -0.79 | -1.32 | -1.28 | -0.31 | 0.17 |  | -1.26 | 0.42 | 0.73 | 0.18 |
| CN(Cc1cnc2nc(N)nc(N)c2n1)c1ccc(C(=O)N[C@@H](CCC(=O)O)C(=O)O)cc1 [Methotrexate disodium] | 15.01 ± 0.07 | 0.74 | -6.18 |  | -4.34 | 15.3 | -1.46 | 1.68 | -1.36 | -5.52 | 10.8 | 0.91 |  | -2.01 | -1.74 | 19.8 | -3.33 |
| C[C@@H](O)[C@H]1C(=O)N2C(C(=O)O)=C(S[C@@H]3CN[C@H](CNS(N)(=O)=O)C3)[C@H](C)[C@H]12 [Doripenem Hydrate] | 12.38 ± 0.092 | 0.39 | -0.6 | 0.82 | 0.2 |  | -0.44 | -0.76 | -0.19 | -0.42 | -0.25 | -0.09 | -0.78 | -0.79 | -0.2 | -1.04 |  |
| CCCN1CCCC[C@H]1C(=O)Nc1c(C)cccc1C [Ropivacaine HCl] | 12.6 ± 0.13 | -0.38 | 0.95 | 0.47 | 0.42 | -0.94 | 0.37 | -0.41 | -0.21 | 0.78 | -0.74 | -0.22 | 0.38 | -0.03 | -0.08 | 0.18 |  |
| CN(C)C(=O)COC(=O)Cc1ccc(OC(=O)c2ccc(NC(=N)N)cc2)cc1 [Camostat Mesilate] | 12.5 ± 0.12 | 0.66 | -0.25 | 0.34 | -0.37 | 0.16 | -0.5 | -0.32 | -0.36 | -0.43 | -0.35 | -0.87 | -0.36 | -0.25 | -0.84 | -0.69 |  |
| CC1(C)S[C@@H]2[C@H](NC(=O)Cc3ccccc3)C(=O)N2[C@H]1C(=O)O [Penicillin G Sodium] | 12.6 ± 0.34 | 0.77 | -0.8 | -0.1 | 0.06 | -0.3 | -0.29 | -1.14 | -0.78 | -0.23 | -0.32 | -0.18 | -0.09 | -0.66 | -0.52 | 1.41 |  |
